# Test results taken from PubChem BioAssay AID2530 (National Center for Advancing Translational Sciences (NCATS), 2010).
# Records with an inconclusive call do not appear. Where a call stands in place of a potency, no number is given. Activity calls are given as the source filed them. The call rests on the fitted dose curve; in most records, active means well fitted inhibition curve with a large enough effect; inconclusive means small, poorly fitted or top-dose-only effect; inactive means flat fitted curve, though single readings scatter.
# Target: Luciferin 4-monooxygenase (Photuris pensylvanica) (UniProt Q27757)
# Test: Secondary Assay for Luciferase (Kinase-Glo TM) Inhibition Counterscreen
# Conditions: Kinase-Glo luciferase enzyme, luminescence; series mostly up to 58.1 µM
# Procedure, shortened: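 Inhibition was fitted with the Hill equation after normalizing luminescence to DMSO (basal) and 40 uM SIB 1757 (full inhibition). Kinase-Glo luciferase ran for 8 min at room temperature in imidazole buffer pH 7.2 with KCl, MgCl2 and 10 uM ATP.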
# Potency means the concentration at half of the fitted maximal effect.
row,SMILES,Potency
1,c1ccc(C2=NNC(=NC3CC3)SC2)cc1,3.26 µM (active)
2,O=C1c2ccccc2C(=O)N1c1cncc2ccccc12,inactive
3,O=C1c2ccccc2C(=O)N1c1cc(=O)c2ccccc2[nH]1,inactive
4,O=S1(=O)N=C(Oc2cccc(Cl)c2)c2ccccc21,inactive
5,CN(C)c1ccc(N=Nc2nc3ccccc3n2C)cc1,9.19 µM (active)
6,O=S(=O)(Nc1ccc(O)c(NS(=O)(=O)c2ccccc2)c1)c1ccccc1,inactive
7,O=C1CCc2cc(S(=O)(=O)Nc3ccccn3)ccc2N1,inactive
8,Cc1cc(C)n2c(Nc3ccccc3)c(-c3ccc(C)o3)nc2n1,inactive
9,COc1cccc(N2C(=O)c3ccccc3C2=O)c1,inactive
10,O=C1c2ccccc2C(=O)N1c1cccc2cccnc12,inactive
11,Cc1ccc(NS(=O)(=O)c2cc3c(cc2/C=C/c2ccccc2)NC(=O)CO3)cc1C,inactive
12,Cc1ccc(NS(=O)(=O)c2ccc3c(c2)CCC(C)(C)O3)cc1C,inactive
13,Cc1ccc(S(=O)(=O)/N=C2/C=C(Sc3ncn[nH]3)C(=O)c3ccccc32)c(C)c1,inactive
14,O=C1c2ccccc2C(=O)N1c1cccc(O)c1,inactive
15,COc1ccccc1N1C(=O)c2ccccc2C1=O,inactive
16,O=C1c2ccccc2C(=O)N1c1cccc2ccncc12,inactive
17,Cc1ccc(C(=O)N2c3ccccc3CC2C)o1 (stereo not drawn),18.3 µM (active)
18,Cc1ccc(NS(=O)(=O)c2ccc3ccccc3c2)cc1C,inactive
